Data taken from PubChem BioAssay (NCI).
“And” between values parts separate entries of the source, which are not always exact repeats. Equal entries are not always repeated. This is part of a sample that, as a whole, favours compounds with a hit. Of some 83,000 tested, about 20% had one in any assay.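 In brief: 96-well plates, 48 h treatment, single concentration, percent growth endpoint.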 The source made the active and inactive calls. Rule for the calls: active = growth percent below 10; inactive = the rest.

tested on: HL-60(TB) leukemia; assay: NCI-60 one-dose screen, 48 h (100 = growth as untreated, 0 = no growth, -100 = all killed); settings: 10 µM unless noted

Row | Compound | growth
1 | [2H]c1nc(Nc2ncc(F)c(-c3cc(F)c4nc(C)n(C(C)C)c4c3)n2)c([2H])c([2H])c1CN1CCN(C([2H])([2H])C([2H])([2H])[2H])CC1 | 34.6% (inactive)
2 | O=Nc1c(O)c(Cl)cc2ccccc12 | 42.7% (inactive)
3 | C=C(C)[C@@H]1CC[C@]2(C(=O)N=C=S)CC[C@]3(C)[C@H](CC[C@@H]4[C@@]5(C)CCC(=O)C(C)(C)[C@@H]5CC[C@]43C)[C@@H]12 | -2.27% (active)
4 | CCN1C(=O)N(CC)C2C1NN=c1s/c(=C\c3cccc([N+](=O)[O-])c3)c(=O)n12 (stereo not given) | -37.1% (active)
5 | CCOc1ccccc1NC(=O)CCl | 104% (inactive)
6 | COc1ccc(-n2ncn(CCCCCCn3cnn(-c4ccc(OC)cc4)c3=O)c2=O)cc1 | 86.7% (inactive)
7 | COc1ccc(-c2nn(Cc3ccccc3)c3c2-c2oncc2CC3)cc1OC | 87.7% (inactive)
8 | OCC(O)c1nc2ccc3[nH]ncc3c2c2c1CCCC2 (stereo not given) | -16.9% (active)
9 | COc1ccc(C(=O)c2ccc(OC)c(OC)c2OC)cc1 | 22.3% (inactive) and -8.89% (active)
10 | COc1ccc(C(=O)N2NC(=O)/C(=C/c3ccc(F)cc3)N=C2c2ccccc2)cc1 | 3.84% (active)
11 | COc1ccc(C2=C(c3cc(OC)c(OC)c(OC)c3)C(=O)CC2)cc1 | 11.1% (inactive)
12 | Cc1c(Cl)cccc1NC(=O)c1sc2nc3c(cc2c1N)CCCCC3 | -24.9% (active)
13 | CC(C)[N+](C)(C)CC(O)COc1cccc2ccccc12 (stereo not given) | 126% (inactive)
14 | O=C1Nc2c(ccc(Cl)c2Cl)/C1=C/c1ccc(F)cc1 | 71.4% (inactive)
15 | C=CCN(/C=C/CN(CC=C)CC=C)CC=C | 102% (inactive)
16 | O=C1CC(c2cccc(-c3cccnc3)c2)=Nc2ccc(Br)cc2N1 | 41.6% (inactive)
17 | c1cnc2c(-c3nc4ccc5[nH]ncc5c4c4c3CCCC4)c[nH]c2c1 | 41.5% (inactive)
18 | O=c1c2cc(-c3ccccc3)sc2nc2sc(-c3ccccc3)nn12 | 96.4% (inactive)
19 | CCCCC(=O)c1ccco1 | 103% (inactive)
20 | C=C1c2nc3ccccc3n2C=C(c2ccc(OC)cc2)N1Cc1ccccc1 | 80% (inactive)

Row | Compound | growth
21 | C=C1C(=O)O[C@H]2[C@H]1CC/C(COC(=O)NC1CCC(O)CC1)=C\CC[C@@]1(C)O[C@@H]21 (stereo not given in full) | 70.6% (inactive) and 62.5% (inactive)
22 | O=C1c2cccnc2C(=O)c2c1c(C(=O)NCCn1ccnc1)c1ccccn21 | 0.989% (active)
23 | CC(CN=Cc1ccccc1O)N=Cc1ccccc1O (stereo not given) | 110% (inactive) and 83% (inactive)
24 | O=C(CI)NC1Oc2ccccc2-c2oc(=O)c(-c3ccccc3)cc21 (stereo not given) | -39.3% (active)
25 | Cc1ccc(Cc2cnc(NC(=O)c3cc(Br)cs3)s2)cc1 | 8.08% (active)
26 | C=C(C)[C@@H]1CC[C@]2(C(=O)OC)CC[C@]3(C)[C@H](CC[C@@H]4[C@@]5(C)C/C(=C/NC(N)=S)C(=O)C(C)(C)[C@@H]5CC[C@]43C)[C@@H]12 | 95% (inactive)
27 | O=S(=O)(NCCCNc1nccc(-c2c(-c3ccc(F)c(O)c3)nc3occn23)n1)c1ccccc1 | 84.3% (inactive)
28 | Cc1cc(C(=O)NN)c(C#N)c(=O)[nH]1 | 111% (inactive)
29 | CN1C(=O)C(N=Nc2ccc([N+](=O)[O-])cc2)SC1=S (stereo not given) | -4.43% (active) and -10.4% (active)
30 | COc1cc(C2NC(=O)c3ccccc3N2)ccc1OCCCCCOc1c(OC)cc(C2=NOC(c3cc(OC)c(OC)c(OC)c3)C2)cc1OC (stereo not given) | 68.3% (inactive)
31 | O=C1C(SCCO)=C(SCCO)C(=O)N1c1ccc(-c2ccccc2)cc1 | -44.2% (active)
32 | OCCOCCN(Cc1ccccn1)Cc1cc(I)cc(I)c1O | 63.3% (inactive)
33 | CCCCCN(CCCCC)CC(O)c1cc2c(c3ccccc13)CCCC2 (stereo not given) | 18.6% (inactive) and 58.1% (inactive)
34 | O=C(Nc1ccc(Cl)cc1)Nc1ccc(Cl)c(C(F)(F)F)c1 | -60.8% (active)
35 | O=C(N/N=C/c1ccccc1)N/N=C/c1ccccc1 | 95.3% (inactive) and 98.4% (inactive)
36 | Nc1nc2c3ccncc3cc(-c3cccc(Cl)c3)c2c2cnccc12 | 6.71% (active)
37 | O=C(N/N=C/c1ccccc1O)C(O)(c1ccccc1)c1ccccc1 | 35% (inactive)
38 | CCOC(=O)c1cc(/C(=N\O)c2cc(OC)c(OC)c(OC)c2)n2c(C)cccc12 | 3.22% (active)
39 | COc1cnc2c(c1)C(=O)c1c-2n(CCCN2CCN(C)CC2)c(=O)c2cc([N+](=O)[O-])ccc12 | -54% (active)
40 | COc1ccc(-c2nnc(SCC(=O)Nc3ccc(C(=O)/C=C/c4ccccc4)cc3)n2-c2ccccc2)cc1OC | 65.3% (inactive)
